# Laboratory results: PubChem BioAssay AID1159580 (chemical genetic matrix, 2015)
# Screen size: about 5,500 compounds; about 2,000 (36%) were called active. Roughly 18% stayed inconclusive and do not appear here. This is one part of the list. Unmarked numbers belong to inactive results. Rule as the data show it: active = normalized growth mostly below about 0.91 (no sharp cut-off); inconclusive = no clear call, values can overlap the other calls; inactive = mostly above about 0.92.
# Experiment: chemical genetic growth profiling, strain panel (AID 1159580);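 also: tested at 20 µM; growth read once vehicle control cultures reached saturation at 30 °C; 1 = growth at the plate median or of vehicle wells; lower values mean less growth of the strain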
# Conditions: S. cerevisiae deletion strains, growth OD
structure (smiles),measurement,setting,value
C=C1CCC2(OC1)OC1CC3C4CC=C5CC(O)CC(O)C5(C)C4CCC3(C)C1C2C (centres undefined),normalized growth,"locus YAL021C, strain ccr4, stronger effect = lower value",0.929
same,normalized growth,"locus YAL026C, strain drs2, stronger effect = lower value",0.87 (active)
same,normalized growth,"locus YAL030W, strain snc1, stronger effect = lower value",1.01
same,normalized growth,"locus YBL061C, strain skt5, stronger effect = lower value",1.01
same,normalized growth,"locus YBR009C, strain hhf1, stronger effect = lower value",0.873 (active)
same,normalized growth,"locus YBR023C, strain chs3, stronger effect = lower value",0.976
same,normalized growth,"locus YBR171W, strain sec66, stronger effect = lower value",1.01
same,normalized growth,"locus YBR231C, strain swc5, stronger effect = lower value",1.03
same,normalized growth,"locus YBR279W, strain paf1, stronger effect = lower value",0.995
same,normalized growth,"locus YCL011C, strain gbp2, stronger effect = lower value",0.914
same,normalized growth,"locus YCL016C, strain dcc1, stronger effect = lower value",0.979
same,normalized growth,"locus YCL069W, strain vba3, stronger effect = lower value",0.939
same,normalized growth,"locus YCR088W, strain abp1, stronger effect = lower value",0.984
same,normalized growth,"locus YDL005C, strain med2, stronger effect = lower value",0.995
same,normalized growth,"locus YDL040C, strain nat1, stronger effect = lower value",1.01
same,normalized growth,"locus YDR001C, strain nth1, stronger effect = lower value",1.01
same,normalized growth,"locus YDR069C, strain doa4, stronger effect = lower value",1.01
same,normalized growth,"locus YDR137W, strain rgp1, stronger effect = lower value",0.586 (active)
same,normalized growth,"locus YDR159W, strain sac3, stronger effect = lower value",0.916
same,normalized growth,"locus YDR195W, strain ref2",0.889
same,normalized growth,"locus YDR297W, strain sur2, stronger effect = lower value",1.01
same,normalized growth,"locus YDR334W, strain swr1, stronger effect = lower value",1.01
same,normalized growth,"locus YDR335W, strain msn5, stronger effect = lower value",0.899 (active)
same,normalized growth,"locus YDR392W, strain spt3, stronger effect = lower value",0.819
same,normalized growth,"locus YEL003W, strain gim4, stronger effect = lower value",0.99
same,normalized growth,"locus YEL037C, strain rad23, stronger effect = lower value",1
same,normalized growth,"locus YEL061C, strain CIN8 (second series), stronger effect = lower value",0.94
same,normalized growth,"locus YER015W, strain faa2, stronger effect = lower value",1
same,normalized growth,"locus YER016W, strain bim1, stronger effect = lower value",0.992
same,normalized growth,"locus YER111C, strain swi4, stronger effect = lower value",0.958
same,normalized growth,"locus YER155C, strain BEM2 (second series), stronger effect = lower value",1.01
same,normalized growth,"locus YFR010W, strain ubp6, stronger effect = lower value",0.97
same,normalized growth,"locus YGL167C, strain pmr1, stronger effect = lower value",1.02
same,normalized growth,"locus YGL173C, strain kem1, stronger effect = lower value",1.01
same,normalized growth,"locus YGL227W, strain vid30, stronger effect = lower value",0.976
same,normalized growth,"locus YGL240W, strain doc1, stronger effect = lower value",1
same,normalized growth,"locus YGL253W, strain hxk2, stronger effect = lower value",0.855 (active)
same,normalized growth,"locus YHR013C, strain ard1, stronger effect = lower value",1.06
same,normalized growth,"locus YHR027C, strain rpn1, stronger effect = lower value",0.966
same,normalized growth,"locus YHR142W, strain chs7, stronger effect = lower value",0.749 (active)
same,normalized growth,"locus YJL092W, strain hpr5, stronger effect = lower value",0.978
same,normalized growth,"locus YJL095W, strain BCK1 (second series), stronger effect = lower value",0.966
same,normalized growth,"locus YJL115W, strain asf1, stronger effect = lower value",1.01
same,normalized growth,"locus YJL129C, strain trk1, stronger effect = lower value",0.853 (active)
same,normalized growth,"locus YJL154C, strain vps35, stronger effect = lower value",1
same,normalized growth,"locus YJL164C, strain tpk1, stronger effect = lower value",0.886 (active)
same,normalized growth,"locus YJL166W, strain qcr8, stronger effect = lower value",0.944
same,normalized growth,"locus YKL160W, strain elf1, stronger effect = lower value",0.986
same,normalized growth,"locus YKR026C, strain gcn3, stronger effect = lower value",0.994
same,normalized growth,"locus YKR091W, strain srl3, stronger effect = lower value",1.01
same,normalized growth,"locus YLL001W, strain dnm1, stronger effect = lower value",0.923
same,normalized growth,"locus YLL026W, stronger effect = lower value",0.98
same,normalized growth,"locus YLL041C, strain sdh2, stronger effect = lower value",1
same,normalized growth,"locus YLR027C, strain aat2, stronger effect = lower value",0.987
same,normalized growth,"locus YLR258W, strain gsy2, stronger effect = lower value",0.988
same,normalized growth,"locus YLR262C, strain YPT6 (second series), stronger effect = lower value",0.548 (active)
same,normalized growth,"locus YLR320W, strain mms22, stronger effect = lower value",0.929
same,normalized growth,"locus YLR342W, strain FKS1, stronger effect = lower value",1.01
same,normalized growth,"locus YLR357W, strain rsc2, stronger effect = lower value",1.07
same,normalized growth,"locus YLR370C, strain arc18, stronger effect = lower value",1.02
same,normalized growth,"locus YLR384C, strain iki3, stronger effect = lower value",1.01
same,normalized growth,"locus YML120C, strain ndi1, stronger effect = lower value",0.928
same,normalized growth,"locus YMR058W, strain fet3, stronger effect = lower value",0.959
same,normalized growth,"locus YMR125W, strain sto1, stronger effect = lower value",1
same,normalized growth,"locus YMR129W, stronger effect = lower value",1.01
same,normalized growth,"locus YMR205C, strain PFK2, stronger effect = lower value",0.865 (active)
same,normalized growth,"locus YMR231W, strain pep5, stronger effect = lower value",1.02
same,normalized growth,"locus YNL071W, strain lat1, stronger effect = lower value",0.846 (active)
same,normalized growth,"locus YNL209W, strain ssb2, stronger effect = lower value",1.02
same,normalized growth,"locus YNL248C, strain rpa49, stronger effect = lower value",0.987
same,normalized growth,"locus YNL322C, strain KRE1 (second series), stronger effect = lower value",1
same,normalized growth,"locus YNR049C, strain mso1, stronger effect = lower value",1
same,normalized growth,"locus YOR001W, strain rrp6, stronger effect = lower value",0.944
same,normalized growth,"locus YOR070C, strain gyp1, stronger effect = lower value",0.997
same,normalized growth,"locus YOR080W, strain dia2, stronger effect = lower value",1.02
same,normalized growth,"locus YOR083W, strain WHI5, stronger effect = lower value",0.979
same,normalized growth,"locus YOR106W, strain vam3, stronger effect = lower value",0.911
same,normalized growth,"locus YOR265W, strain rbl2, stronger effect = lower value",1.01
same,normalized growth,"locus YOR270C, strain vph1, stronger effect = lower value",0.771 (active)
same,normalized growth,"locus YOR290C, strain snf2, stronger effect = lower value",0.887
same,normalized growth,"locus YPL051W, strain arl3, stronger effect = lower value",0.907 (active)
same,normalized growth,"locus YPL078C, strain atp4, stronger effect = lower value",0.929
same,normalized growth,"locus YPL106C, strain sse1, stronger effect = lower value",1.03
same,normalized growth,"locus YPL240C, strain hsp82, stronger effect = lower value",0.974
